Compound activity from PubChem.
FBW7 activator: human FBW7 E3 ligase activation, primary screen | normalized activity (activation), % at 26.1 µM | 0.13% of 650,000 active | Q969H0 | AlphaScreen FBW7–phospho-cyclin E peptide binding, activator screen; in the data active means normalized activity above about 1.9%;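 further: purified mutant Fbw7 with reduced substrate affinity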
Target sequence (Q969H0 whole entry, looked up): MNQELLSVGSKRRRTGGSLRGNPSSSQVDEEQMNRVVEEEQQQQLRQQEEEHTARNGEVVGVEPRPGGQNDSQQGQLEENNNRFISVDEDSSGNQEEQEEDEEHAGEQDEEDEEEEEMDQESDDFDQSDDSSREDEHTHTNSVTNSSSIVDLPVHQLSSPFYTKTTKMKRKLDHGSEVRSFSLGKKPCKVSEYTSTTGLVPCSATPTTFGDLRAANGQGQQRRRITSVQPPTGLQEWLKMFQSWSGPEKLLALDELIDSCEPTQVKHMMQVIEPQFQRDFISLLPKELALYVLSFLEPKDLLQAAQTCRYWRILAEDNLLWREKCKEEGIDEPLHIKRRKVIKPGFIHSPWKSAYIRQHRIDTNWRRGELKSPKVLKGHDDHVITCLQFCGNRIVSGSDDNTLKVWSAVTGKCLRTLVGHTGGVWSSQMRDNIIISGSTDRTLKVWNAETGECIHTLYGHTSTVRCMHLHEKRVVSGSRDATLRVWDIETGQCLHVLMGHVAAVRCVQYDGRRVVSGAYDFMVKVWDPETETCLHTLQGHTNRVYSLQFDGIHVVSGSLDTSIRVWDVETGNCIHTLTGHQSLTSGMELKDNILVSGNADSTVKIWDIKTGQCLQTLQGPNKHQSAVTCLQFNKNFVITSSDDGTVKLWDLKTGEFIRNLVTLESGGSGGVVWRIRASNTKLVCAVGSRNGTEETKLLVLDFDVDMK
MITF primary: human MITF inhibition, primary screen | O75030 | AlphaScreen MITF homodimerization, bead proximity signal | inhibition, % at 2.6 µM | 0.91% of 650,000 active | AID 1259374; in the data active means inhibition above about 50%
GPR151 ag: activators of human GPR151; Q8TDV0; PathHunter beta-arrestin GPR151 cells, luminescence; activation, % at 11.2 µM; 1% of 650,000 active; AID 1508602; in the data active means activation above about 4.9%
TEAD-YAP inh: TEAD-YAP interaction inhibition | 1.4% of 640,000 active | HEK-TIYL cells, TEAD-Gal4/YAP UAS-luciferase luminescence | AID 1259422 | inhibition, % at 9.12 µM; in the data active means inhibition above about 32%
Each line names hits and unclear results; the compound was inactive in the other large screens; ! = not confirmed by another sample. The list is not random: actives were taken first. Their share in the collection is about 3.5%.

CCOC(=O)C(C)Oc1ccc2cc(-c3ccc(OC)c(OC)c3)c(=O)oc2c1 (centres undefined)	FBW7 activator 2.3
CCN1CCN(C(c2ccccc2Cl)c2sc3nc(C)nn3c2O)CC1 (centres undefined)	none
O=C(O)c1cccc(NS(=O)(=O)/C=C/c2ccccc2)c1	none
c1cc(CNc2ccn3ncc(-c4ccc5c(c4)OCO5)c3n2)ccn1	none
Cc1c(C(=O)Nc2ccc3c(c2)OCO3)oc2ccc3c(c12)C(=O)CC(C)(C)O3	TEAD-YAP inh 42
C=CCNS(=O)(=O)c1cccc(C(C)=O)c1	none
CC(C)(C)c1ccc(-c2nc3ccccc3c(=O)[nH]2)cc1	TEAD-YAP inh 83
c1ccc(-c2cn3c4c(nnc3n2)CCCC4)cc1	TEAD-YAP inh 44
C=CCNC(=O)CN1CCC(O)(c2ccccc2)CC1	none
CCCc1ccc(Oc2c(C(F)(F)F)oc3cc(O)ccc3c2=O)cc1	TEAD-YAP inh 65
Cc1ccc(-c2n[nH]c3c2C(c2ccccc2F)N(c2ccccc2)C3=O)cc1 (centres undefined)	TEAD-YAP inh 48
CCOC(=O)COc1ccc2c(C)c(-c3ccc(OC)c(OC)c3)c(=O)oc2c1	FBW7 activator 2.0
O=C(Nc1cccc(-c2ccncc2)n1)C1Cc2c(ccc3ccccc23)O1 (centres undefined)	none
CCC(C)(C)c1ccc(OCCCC[n+]2ccc(C)cc2)c(C(C)(C)CC)c1	TEAD-YAP inh 45
Oc1ccc(CCNc2nc(Nc3ccncc3)nc3c2ncn3-c2ccsc2)cc1	TEAD-YAP inh 56.2
Oc1ccc(CCNc2nc(Nc3ccncc3)nc3nc[nH]c23)cc1	none
O=C(O)CCC(=O)Nc1cc(Cl)ccc1O	none
CC(C)C(CO)Nc1nccn2c(-c3ccc(C(=O)NC4CC4)cc3)cnc12 (centres undefined)	TEAD-YAP inh 51
COc1cccc(N2C(=O)/C(=C\c3ccc(OC)cc3OC)C(=O)NC2=S)c1	none
Cc1ncn(-c2ccc(Nc3ncc4cccc(-c5cn[nH]c5C)c4n3)cc2)n1	TEAD-YAP inh 45
CCNc1nccc(NCc2cccc(C(F)(F)F)c2)n1	TEAD-YAP inh 37
CCCNc1ccnc2c(-c3cccc(CO)c3)cnn12	TEAD-YAP inh 102
Cc1csc(-c2cnc3ccc(NCc4ccccn4)nn23)c1	TEAD-YAP inh 40
Cc1ccc(-c2cccc3cnc(NC4CCC(C(=O)N5CCCC5)CC4)nc23)cn1 (centres undefined)	TEAD-YAP inh 45!
CC(C)(C)c1ccc(-c2nc(-c3ccccn3)no2)cc1	TEAD-YAP inh 96
Cc1n[nH]c(=O)nc1N/N=C/c1ccccc1Cl	none
c1ccc(N2CCN(c3nc(NCc4cccnc4)c4ncn(-c5ccsc5)c4n3)CC2)nc1	TEAD-YAP inh 50.9
O=C(CSc1nc2ccsc2c(=O)n1-c1ccc(Cl)cc1)c1ccc(Cl)cc1	none
Fc1ccc(CN2CCC(N3CCCCC3)CC2)cc1	none
CN1CCOc2cc(S(=O)(=O)NCCc3ccc(Cl)cc3)ccc21	none
CCOC(=O)C1=CN(C(C)C)C=C(C(=O)OCC)C1c1ccccc1OCc1ccccc1	none
O=C1NC(=O)N(c2cccc(Cl)c2)C(=O)/C1=C/c1ccc(I)o1	MITF primary 67
O=C(Nc1ccc2[nH]ncc2c1)[C@H]1CCN(C(=O)[C@H](O)CSc2ccc(Br)cc2)C1	none
O=C(N/N=C/c1cc(Cl)ccc1O)c1cccs1	TEAD-YAP inh 55
Cc1ccc(-c2noc(CCC(=O)N3CCCCC3C)n2)cc1 (centres undefined)	none
CC(C)(CO)NC(=O)c1cc(-c2ccc(Cl)cc2Cl)on1	TEAD-YAP inh 48.3
CCOC(=O)c1ccc2nc(C)cc(Nc3cccc(O)c3)c2c1	TEAD-YAP inh 75
O=C(CN1C(=O)C(=O)N(c2ccccc2)C1=O)Nc1ccccc1[N+](=O)[O-]	none
Nc1nc(Nc2ccccc2F)nc2ccccc12	TEAD-YAP inh 57
c1cc2ccc3ncc(-c4ccc(-c5ccn[nH]5)cc4)cc3c2cn1	FBW7 activator 2.0
Cn1sc2cc([N+](=O)[O-])cc(N)c2c1=O	none
CC1(C)Cc2nc3sc4c(SCC(=O)O)ncnc4c3cc2CO1	TEAD-YAP inh 47.0
O=C(OCc1ccccc1)n1c(=O)oc2cc(Cl)ccc21	none
C/C(=N\NC(=O)c1cc(-c2ccc(CC(C)C)cc2)n[nH]1)c1ccncc1	TEAD-YAP inh 67.2
CCN1CCN(C(=O)/C=C/c2cccc([N+](=O)[O-])c2)CC1	none
NC(=O)CSc1nnc(-c2ccc3c(c2)OCO3)o1	TEAD-YAP inh 45
C#CCOc1ccc(/C=C2/C(=O)ON=C2C)cc1	MITF primary 58
Oc1ccc(CCNc2nc(NCc3cccnc3)nc3c2ncn3-c2ccccc2)cc1	TEAD-YAP inh 53.8
COc1cccc(-n2c(-c3ccc(F)cc3)n[nH]c2=S)c1	none
OC1CCC(Nc2nccc(NCc3cccc(C(F)(F)F)c3)n2)CC1 (centres undefined)	TEAD-YAP inh 48
C/C(=N\NC(=O)c1cc(-c2ccncc2)nc2ccccc12)c1ccc(C#N)cc1	TEAD-YAP inh 42
COc1ccc2ccccc2c1/C=C1/C(=O)NC(=O)N(Cc2ccco2)C1=O	MITF primary 76
COc1cccc(Nc2ncnc3c2cnn3-c2ccc(Cl)cc2)c1	none
COc1cccc(C2N(c3ccccc3)N=C(C(C)=O)N2c2ccc(C)c(C)c2)c1OCc1ccccc1 (centres undefined)	TEAD-YAP inh 54
COc1ccc(NC(=S)NNc2ccc(C(=O)O)cc2)cc1	TEAD-YAP inh 40
CC1=CC2=NC(=O)/C(=C\c3cc(C)n(-c4cccc(C)c4)c3C)C(=N)N2O1	TEAD-YAP inh 50
Cc1ccccc1Cn1cc(C=C2C(=O)N(C)C(=O)N(C)C2=O)c2ccccc21	none
CCC[n+]1c(/C=C2\Sc3ccccc3N2CC)ccc2ccccc21	TEAD-YAP inh 88
COc1ccccc1NC(=S)N/N=C/c1ccc2c(c1)OCCO2	TEAD-YAP inh 61
CN(Cc1nccs1)c1nc2nonc2nc1NC1CCCC1	none
Cc1cc2nc(-c3cc(N)ccc3O)oc2cc1C	TEAD-YAP inh 64.6
CCOC(=O)c1ccc(S(=O)(=O)Nc2c(C(=O)OCC)oc3ccccc23)cc1	none
O=C(O)C1Nc2c(F)cccc2C2C=CCC12 (centres undefined)	MITF primary 78.2
O=C(CSc1nc2ccccc2c(=O)n1CCCN1CCCCC1)Nc1ccccc1Cl	none
Clc1ccc(CN2CCN(CC3CC4C=CC3C4)CC2)cc1 (centres undefined)	none
